Potency and outcome data for 7 compounds are collected here from PubChem BioAssay (Tox21).

The nature of assay [1]: qHTS assay to identify small molecule antagonists of the thyroid receptor (TR) signaling pathway (AID 743065). Also: nearly all actives have a fitted effect of over 55% in size. To be noted: GH3.TRE-Luc, T3-stimulated luciferase inhibition, 23.5 h; series mostly up to 70.3 µM. Summed up:
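Antagonism measured as loss of luciferase signal in GH3 cells stably carrying a TRE-luciferase reporter, co-treated with compound and T3 (1 nM final) for 23.5 h at 37 C. Viability was read in the same well by CellTiter-Fluor.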

Assay [2] relates to thyroid hormone receptor (rat, GH3 cells). Description: qHTS assay to identify small molecule agonists of the thyroid receptor (TR) signaling pathway (AID 743066; calls by dose curve). To be noted: GH3.TRE-Luc cells, TR agonist luciferase, 24 h; series mostly up to 83.9 µM.
Assay [3] has as its target Estrogen receptor (Homo sapiens) (UniProt P03372). Description: qHTS assay to identify small molecule antagonists of the estrogen receptor alpha (ER-alpha) signaling pathway (AID 743069; active = well fitted curve in the direction sought with a large enough effect in the signal ratio in the repeat runs, not every such curve was filed as active; the % refers to the signal ratio). To be noted: HEK293 ER-alpha-UAS-bla, beta-lactamase ratio, antagonist mode; series mostly up to 69.4 µM. The procedure, abridged: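 ER-alpha-UAS-bla GripTite HEK293 line; 2% charcoal-stripped FBS overnight; plated, 4 hr 37C/5% CO2; cpd in DMSO + 17beta-estradiol, 18 hr 37C; LiveBLAzer B/G FRET substrate 2 hr RT; fluorescence intensity.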
For orientation: In qHTS, concentration-response curves come from the screen itself.

Assay [4] is described as follows: qHTS assay to identify small molecule antagonists of the estrogen receptor alpha (ER-alpha) signaling pathway - cell viability counter screen (AID 743074; calls by dose curve;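 also: HEK293 cells carrying ER-alpha-UAS-bla reporter stimulated with 17beta-estradiol; nearly all actives have a fitted effect of over 45% in size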). To be noted: ERalpha-bla HEK293 viability, CellTiter-Glo luminescence, 18 h; series mostly up to 69.4 µM.
For assay [5], the target named is Estrogen receptor (Homo sapiens) (UniProt P03372). Put plainly: qHTS assay to identify small molecule agonists of the estrogen receptor alpha (ER-alpha) signaling pathway (AID 743075; calls by dose curve;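 also: HEK293 GripTite cells with ER-alpha and UAS-driven beta-lactamase reporter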). To be noted: HEK293 ER-alpha-UAS-bla, beta-lactamase FRET ratio, 18 h; series mostly up to 70.1 µM.
Estrogen receptor (Homo sapiens), sequence (P03372 whole entry, looked up): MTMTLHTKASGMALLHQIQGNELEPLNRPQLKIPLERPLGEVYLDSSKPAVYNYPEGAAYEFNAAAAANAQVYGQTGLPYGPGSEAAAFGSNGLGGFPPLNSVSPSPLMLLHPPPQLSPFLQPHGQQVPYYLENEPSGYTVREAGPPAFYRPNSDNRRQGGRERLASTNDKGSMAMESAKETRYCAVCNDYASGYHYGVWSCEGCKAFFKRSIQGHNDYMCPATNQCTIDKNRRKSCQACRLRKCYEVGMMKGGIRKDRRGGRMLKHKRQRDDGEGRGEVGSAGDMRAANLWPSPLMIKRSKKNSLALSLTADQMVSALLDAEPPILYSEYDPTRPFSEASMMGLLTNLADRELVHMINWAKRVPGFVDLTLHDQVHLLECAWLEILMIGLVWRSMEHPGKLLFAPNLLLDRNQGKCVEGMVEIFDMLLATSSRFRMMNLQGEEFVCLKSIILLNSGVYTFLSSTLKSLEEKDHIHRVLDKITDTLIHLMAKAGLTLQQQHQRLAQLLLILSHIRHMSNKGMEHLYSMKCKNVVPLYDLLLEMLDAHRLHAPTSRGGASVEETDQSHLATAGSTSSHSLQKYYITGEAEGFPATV
Assay [6] shares this target. Description: qHTS assay to identify small molecule agonists of the estrogen receptor alpha (ER-alpha) signaling pathway using the BG1 cell line (AID 743079). Also: nearly all actives have a fitted effect of over 20% in size. Also: potency is read from the fitted curve at half-maximal effect. To be noted: BG1Luc4E2 cells, ERE-luciferase agonist, 22 h; series mostly up to 70.3 µM.
Assay [7] is described as follows: qHTS assay to identify small molecule antagonists of the estrogen receptor alpha (ER-alpha) signaling pathway using the BG1 cell line (AID 743080; calls by dose curve; also: nearly all actives have a fitted effect of over 25% in size). To be noted: BG1Luc4E2 ERE-luciferase antagonist mode, luminescence; series mostly up to 70.3 µM. Summed up: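 Antagonist mode: compounds in DMSO were pinned onto BG1-Luc-4E2 cells alongside 17beta-estradiol agonist, incubated 21.5 h, and ERE-driven luciferase measured with ONE-Glo. Cytotoxicity was multiplexed using CellTiter-Fluor fluorescence.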

The nature of assay [8]: qHTS assay to identify small molecule antagonists of the estrogen receptor alpha (ER-alpha) signaling pathway using the BG1 cell line - cell viability counter screen (AID 743081).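 Also: compound given together with 17beta-estradiol as the ER stimulus; nearly all actives have a fitted effect of over 45% in size.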 To be noted: BG1Luc4E2 viability, CellTiter-Fluor, 22 h; series mostly up to 70.3 µM.
The next assay deals with Aromatase (Homo sapiens) (UniProt P11511). Put plainly: qHTS assay to identify aromatase inhibitors (AID 743083). Also: nearly all actives have a fitted effect of over 55% in size. To be noted: MCF-7 aro ERE, testosterone-driven ERE luciferase, 24 h; series mostly up to 70.3 µM.
Aromatase (Homo sapiens), sequence (P11511 whole entry, looked up): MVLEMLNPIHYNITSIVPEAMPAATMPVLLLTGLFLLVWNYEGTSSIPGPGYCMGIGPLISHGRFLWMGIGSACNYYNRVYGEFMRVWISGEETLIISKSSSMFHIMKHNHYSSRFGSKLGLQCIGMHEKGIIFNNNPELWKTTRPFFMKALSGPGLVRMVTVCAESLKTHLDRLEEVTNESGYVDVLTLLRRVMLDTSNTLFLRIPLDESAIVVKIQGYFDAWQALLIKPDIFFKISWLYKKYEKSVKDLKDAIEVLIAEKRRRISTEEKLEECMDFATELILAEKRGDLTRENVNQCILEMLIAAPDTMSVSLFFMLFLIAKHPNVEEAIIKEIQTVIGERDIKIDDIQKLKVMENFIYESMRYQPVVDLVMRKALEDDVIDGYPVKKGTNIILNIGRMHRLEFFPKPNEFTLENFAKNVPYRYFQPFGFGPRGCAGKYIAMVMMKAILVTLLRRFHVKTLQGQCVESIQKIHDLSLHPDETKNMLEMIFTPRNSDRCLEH
Assay [9] can be described thus: qHTS assay to identify aromatase inhibitors - cell viability counter screen (AID 743084).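 Also: cells stimulated with testosterone during compound exposure; nearly all actives have a fitted effect of over 55% in size.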 To be noted: MCF-7 aro ERE viability, CellTiter-Fluor, 24 h; series mostly up to 70.3 µM.
Assay [10] has as its target Aryl hydrocarbon receptor (Homo sapiens) (UniProt P35869). Put plainly: qHTS assay to identify small molecule that activate the aryl hydrocarbon receptor (AhR) signaling pathway (AID 743085).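 Also: HG2L7.5c1 human HepG2 liver cells with stably integrated DRE-driven firefly reporter; nearly all actives have a fitted effect of over 15% in size.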 To be noted: HepG2 AhR-luc (HG2L7.5c1), luciferase, 24 h; series mostly up to 70.3 µM. The procedure, abridged:
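Reporter assay in engineered HepG2 line HG2L7.5c1, whose plasmid carries twenty dioxin responsive elements upstream of firefly luciferase. Treatment lasted 24 h at 37C; ONE-Glo luminescence gauged induction.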

The nature of assay [11]: qHTS assay to identify small molecule that activate the aryl hydrocarbon receptor (AhR) signaling pathway - cell viability counter screen (AID 743086).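 Also: HepG2 liver cells carrying the AhR DRE luciferase reporter; nearly all actives have a fitted effect of over 45% in size.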 To be noted: HepG2-AhR-luc viability, CellTiter-Fluor, 24 h; series mostly up to 70.3 µM. The procedure, abridged:
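Cytotoxicity counter screen: CellTiter-Fluor signal (30 min, 37 C) in 4000 HepG2 cells/well carrying the DRE-luciferase reporter, following 24 h compound exposure at 37 C.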

Assay [12] addresses Peroxisome proliferator-activated receptor gamma (Homo sapiens) (UniProt P37231). Put plainly: qHTS assay to identify small molecule agonists of the peroxisome proliferator-activated receptor gamma (PPARg) signaling pathway (AID 743094; active = well fitted activation curve with a large enough effect in the signal ratio in the repeat runs, not every such curve was filed as active; the % refers to the signal ratio). To be noted: HEK293H PPARg-UAS-bla, beta-lactamase FRET ratio, 17 h; series mostly up to 57 µM. The procedure, abridged:
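GeneBLAzer PPARg UAS-bla HEK293H cells were plated, rested 5 h, then exposed to compounds for 17 h at 37C. Beta-lactamase activity was read by LiveBLAzer B/G FRET substrate fluorescence after 1 h at room temperature.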

The target is the same in assay [13]. Description: qHTS assay to identify small molecule antagonists of the peroxisome proliferator-activated receptor gamma (PPARg) signaling pathway (AID 743191; calls by dose curve; also: nearly all actives have a fitted effect of over 30% in size). To be noted: HEK293H PPARg-UAS-bla, beta-lactamase ratio, antagonist, 17 h; series mostly up to 62.6 µM. The procedure, abridged:
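Beta-lactamase reporter under UAS control in HEK293H PPARg-bla cells; compound treatment 17 h at 37C. Read-out: fluorescence intensity after 1 h room-temperature incubation with LiveBLAzer B/G FRET substrate.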

The nature of assay [14]: qHTS assay to identify small molecule antagonists of the peroxisome proliferator-activated receptor gamma (PPARg) signaling pathway - cell viability counter screen (AID 743194). Also: nearly all actives have a fitted effect of over 55% in size. To be noted: PPARg-bla HEK293H viability, CellTiter-Glo luminescence, 17 h, co-treated with 50 nM rosiglitazone; series mostly up to 62.6 µM. Summed up:
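Viability was measured as CellTiter-Glo luminescence in GeneBLAzer PPARg UAS-bla HEK293H cells. These cells had been exposed 17 h at 37 C to compounds together with rosiglitazone at 50 nM final, with the beta-lactamase readout taken in the same wells.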

Assay [15] is described as follows: qHTS assay for small molecule agonists of the antioxidant response element (ARE) signaling pathway (AID 743202; active = well fitted activation curve with a large enough effect in the signal ratio in the repeat runs, not every such curve was filed as active; the % refers to the signal ratio). To be noted: HepG2 ARE-bla reporter, beta-lactamase FRET, 16 h; series mostly up to 73.3 µM. Summed up:
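Quantitative high-throughput format in HepG2 cells bearing an integrated ARE-beta-lactamase reporter. Compound exposure lasted 16 h at 37 C, and fluorescence was read 2 h after adding LiveBLAzer B/G substrate at room temperature.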

Assay [16] in a line: qHTS assay for small molecule agonists of the antioxidant response element (ARE) signaling pathway - cell viability counter screen (AID 743203; calls by dose curve; also: nearly all actives have a fitted effect of over 55% in size). To be noted: ARE-bla HepG2 viability, CellTiter-Glo luminescence, 16 h; series mostly up to 73.3 µM. Summed up: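 ARE-bla HepG2 cells were plated, rested 5 h at 37C/5% CO2, then exposed to compounds in DMSO for 16 h. Viability was read as CellTiter-Glo luminescence after 30 min at room temperature, in the same wells as the ARE screen.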

Assay [17] in a line: qHTS assay for small molecule activators of the heat shock response signaling pathway - cell viability counter screen (AID 743209). Also: nearly all actives have a fitted effect of over 50% in size. To be noted: HSE-bla HeLa viability, CellTiter-Glo luminescence, 5 h; series mostly up to 62.6 µM. The procedure, abridged:
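HSE-bla HeLa cells plated overnight, then exposed to Tox21 compounds (23 nL in DMSO) for 5 h at 37 C. After the bla reporter read, CellTiter-Glo was added in the same wells and luminescence read after 30 min at room temperature.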

Assay [18] can be described thus: qHTS assay for small molecule activators of the heat shock response signaling pathway (AID 743210; active = well fitted activation curve with a large enough effect in the signal ratio in the repeat runs, with a control signal flat, not every such curve was filed as active; the % refers to the signal ratio;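 also: HeLa cells with beta-lactamase reporter driven by heat shock elements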). To be noted: HeLa HSE-bla reporter, beta-lactamase ratio, 5 h; series mostly up to 62.6 µM. The procedure, abridged: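 HeLa HSE-bla cells, overnight plating; cpd in DMSO 5 h, 37 C; LiveBLAzer B/G FRET substrate 2.5 h RT; fluorescence intensity read.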
The nature of assay [19]: qHTS assay to identify small molecule antagonists of the thyroid receptor (TR) signaling pathway - cell viability counter screen (AID 743064). Also: nearly all actives have a fitted effect of over 50% in size. To be noted: GH3.TRE-Luc viability, CellTiter-Fluor, 24 h; series mostly up to 70.3 µM. The procedure, abridged:
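Same-well viability check: GH3.TRE-Luc cells stimulated with 1 nM T3 alongside test compound for 23.5 h, followed by CellTiter-Fluor fluorescence.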

Inconclusive results are not listed. A number with no mark means an inactive call. The source made the active and inactive calls. Unless noted, calls follow the shape of the dose curve; as a rule, active = well fitted curve in the direction sought with a large enough effect in the repeat runs; inconclusive = weak or mixed curves; inactive = no such curve, though single readings can be large; an effect the other way counts as inactive or inconclusive.

Aryl hydrocarbon receptor (Homo sapiens), sequence (P35869 whole entry, looked up): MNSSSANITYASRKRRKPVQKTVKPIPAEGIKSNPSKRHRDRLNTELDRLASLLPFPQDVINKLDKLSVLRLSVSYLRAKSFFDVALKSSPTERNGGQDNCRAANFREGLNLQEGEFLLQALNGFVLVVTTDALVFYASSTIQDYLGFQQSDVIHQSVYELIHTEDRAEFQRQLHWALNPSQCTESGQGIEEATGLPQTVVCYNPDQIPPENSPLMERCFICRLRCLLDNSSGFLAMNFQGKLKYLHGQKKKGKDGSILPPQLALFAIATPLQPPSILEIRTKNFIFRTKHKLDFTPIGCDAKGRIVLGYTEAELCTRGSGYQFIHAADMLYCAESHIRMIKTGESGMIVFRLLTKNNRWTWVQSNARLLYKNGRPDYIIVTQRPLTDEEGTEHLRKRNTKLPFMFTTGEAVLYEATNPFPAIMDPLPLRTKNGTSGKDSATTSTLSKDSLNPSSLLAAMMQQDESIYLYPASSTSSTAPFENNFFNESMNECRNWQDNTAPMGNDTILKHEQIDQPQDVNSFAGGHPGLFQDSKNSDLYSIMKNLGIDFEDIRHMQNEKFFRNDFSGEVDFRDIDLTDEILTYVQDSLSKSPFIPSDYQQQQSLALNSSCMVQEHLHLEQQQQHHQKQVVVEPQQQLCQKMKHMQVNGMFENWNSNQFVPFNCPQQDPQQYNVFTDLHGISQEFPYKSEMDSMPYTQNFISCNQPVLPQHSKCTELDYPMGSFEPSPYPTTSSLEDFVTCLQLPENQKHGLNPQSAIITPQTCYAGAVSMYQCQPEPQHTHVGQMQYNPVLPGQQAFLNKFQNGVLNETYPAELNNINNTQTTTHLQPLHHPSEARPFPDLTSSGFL
Peroxisome proliferator-activated receptor gamma (Homo sapiens), sequence (P37231 whole entry, looked up): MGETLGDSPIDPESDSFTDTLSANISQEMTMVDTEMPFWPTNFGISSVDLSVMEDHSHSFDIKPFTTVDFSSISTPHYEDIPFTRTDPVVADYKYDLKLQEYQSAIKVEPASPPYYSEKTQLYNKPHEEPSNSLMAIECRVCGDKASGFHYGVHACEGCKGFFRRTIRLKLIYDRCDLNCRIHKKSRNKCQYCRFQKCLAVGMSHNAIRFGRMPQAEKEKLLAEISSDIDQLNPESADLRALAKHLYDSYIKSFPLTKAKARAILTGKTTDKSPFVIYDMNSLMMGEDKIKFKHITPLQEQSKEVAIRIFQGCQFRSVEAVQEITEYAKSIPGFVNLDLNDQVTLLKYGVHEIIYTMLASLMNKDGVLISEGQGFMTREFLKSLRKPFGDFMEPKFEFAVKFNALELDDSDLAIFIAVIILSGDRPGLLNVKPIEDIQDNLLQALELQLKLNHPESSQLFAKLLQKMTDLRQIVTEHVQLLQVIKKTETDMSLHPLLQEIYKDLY

Regarding `CCCCCCCCCCCCCCCCCC(=O)OCCCCCCCCCCCCCC(C)C`, the Potency result (in assay [1]; in assay [2]; in [3]; in assay [5]; in assay [7]; in the assay with Aromatase (Homo sapiens)) was “inactive” throughout. Besides, the Potency result in assay [9], in [10], in assay [11], in [14] and in assay [15] was “inactive” in each case. Also, the compound was called inactive in assay [4], in assay [8], in [12], in assay [13], in assay [16] and in [17]. In [18], the result was inactive. In addition, the Potency in assay [6] was 56.4 µM (active).

For `NC(=O)c1ncn([C@@H]2O[C@H](CO)[C@@H](O)[C@H]2O)c1O`, the Potency entry in assay [19], in assay [2], in assay [3], in [5], in assay [6] and in assay [7] was “inactive” each time. Also, the Potency entry (with Aromatase (Homo sapiens); in [9]; in assay [10]; in assay [11]; in assay [14]) was “inactive” in each case. Further, the result in assay [4], in [8], in assay [12], in assay [16] and in assay [17] was inactive.

As to `CC(C)COC(=O)c1ccccc1O`, the Potency result in assay [19], in [2], in [3], in assay [5], in [6] and in [7] was “inactive” in each case. Also, the Potency entry in [9], in [11], in [14] and in assay [15] was “inactive” each time. The result in [4], in assay [8], in assay [12], in [13], in [16] and in assay [17] was inactive. Besides, the result in assay [18] was inactive.

`O=C(O)/C=C/c1ccc(Cn2ccnc2)cc1`: the Potency result (in assay [19]; with Aromatase (Homo sapiens); in [9]; in assay [10]; in assay [11]; in [14]) was “inactive” in each case. In assay [15], the Potency entry was “inactive”. The result in assay [4], in assay [8], in assay [12], in assay [16], in assay [17] and in assay [18] was inactive.

Consider `C=C(C)C(=O)NCCC[N+](C)(C)C`, for which the Potency result in [19], in assay [2], in assay [3], in assay [5], in assay [6] and in [7] was “inactive” in each case. The Potency entry (with Aromatase (Homo sapiens); in assay [9]; in [10]; in assay [11]; in [14]; in assay [15]) was “inactive” each time. Moreover, the compound was called inactive in assay [8], in [12], in assay [13], in assay [16], in assay [17] and in assay [18].

Turning to `CCC(=O)Nc1cccc(N)c1`, the Potency entry (in assay [19]; in [3]; in assay [5]; in assay [6]; in assay [7]; in the assay with Aromatase (Homo sapiens)) was “inactive” throughout. For the same compound, the Potency result in assay [9], in assay [10], in assay [11] and in assay [14] was “inactive” each time. For the same compound, the compound was called inactive in assay [4], in [8], in [13], in assay [16], in [17] and in [18].

As to `CCCCCCCCCCCCCCCCCCOCC(O)CO` (configuration not stated), the Potency result (in assay [19]; in assay [6]; in the assay with Aromatase (Homo sapiens); in assay [9]; in [10]; in assay [11]) was “inactive” throughout. For the same compound, the Potency entry in assay [14] and in [15] was “inactive” in each case. Besides, the outcome in [4], in [8], in assay [16], in assay [17] and in assay [18] was inactive.
